These results are taken from PubChem BioAssay (NCI).

“And” between values parts separate entries of the source, which are not always exact repeats. Equal entries are not always repeated. About 79,000 compounds went through this panel and 15% of them were active in at least one assay; those are over-represented in the sample as a whole. A number with no mark means an inactive call. The source made the active and inactive calls. Rule as the data show it: active = growth inhibition above about 70%; inactive = the rest.

Experiment [1] in a line: NCI Yeast Anticancer Drug Screen. Data for the rad50 strain (AID 155).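 Also: 0% = growth of vehicle-only cultures of the same strain.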 Particulars: S. cerevisiae rad50 strain growth inhibition; at 50.0 µM; hits give high values. The essentials: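 A DNA repair-deficient yeast mutant serves as the test organism; compound-induced growth inhibition is calculated against vehicle-treated cells.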
Experiment [2] can be described thus: NCI Yeast Anticancer Drug Screen. Data for the mec2-1 strain (AID 157). Particulars: S. cerevisiae mec2-1 strain, at 50.0 µM, hits give high values. The essentials:
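Each compound was tested on mec2-1 yeast, a strain altered in DNA damage repair or cell cycle control. Growth inhibition is reported relative to vehicle.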

Experiment [3] in a line: NCI Yeast Anticancer Drug Screen. Data for the sgs1 mgt1 strain (AID 161).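 Also: 0% = growth of cultures given vehicle only.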 Particulars: S. cerevisiae sgs1 mgt1 strain, at 50.0 µM, hits give high values. The essentials: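 Mutant yeast exposed to compound; growth scored against vehicle-only wells.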
Experiment [4] is described as follows: NCI Yeast Anticancer Drug Screen. Data for the cln2 rad14 strain (AID 165).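 Also: 0% = growth equal to vehicle treated cultures.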 The following applies: S. cerevisiae cln2 rad14 strain, at 50.0 µM, hits give high values. The essentials: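 Test compounds were added to cln2 rad14 yeast cultures; inhibition of growth was then determined by comparison with vehicle treatment.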
Experiment [5] in a line: NCI Yeast Anticancer Drug Screen. Data for the bub3 strain (AID 167). Particulars: S. cerevisiae bub3 mutant strain, at 50.0 µM, hits give high values. The essentials:
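Inhibition values come from growth of compound-treated mutant yeast normalised to vehicle-treated controls.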

The nature of experiment [6]: NCI Yeast Anticancer Drug Screen. Data for the mlh1 rad18 strain (AID 175). The following applies: S. cerevisiae mlh1 rad18 strain growth inhibition; at 50.0 µM; hits give high values. The essentials: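 Inhibition values reflect reduced growth of mutant yeast versus vehicle-treated controls following compound exposure; the mutations affect DNA damage repair.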

With `Cc1cccc(C)c1CCl`, the growth inhibition in experiment [1] is -1.45% and 23.5%; in experiment [2] it was -9.75% and -12.8%; in experiment [3], -8.15% and -4.3%; in experiment [4], 12.9% and -38.5%; in experiment [5], 9.65% and -1.35%; in experiment [6] it was 6.95% and 20.7%.
Consider `NCCN.O=N[O-].O=N[O-].O=N[O-].O=N[O-].[Co+3].[K+]`, for which the growth inhibition in experiment [1] is -1.1%; in experiment [2], 4.05%; in experiment [3], 14.4%; in experiment [4], 12.3%; in experiment [5], 3.6%; in experiment [6] it was 2.1%.
Regarding `CCN1CCC(OC(=O)c2ccccc2)(c2nccc3ccccc23)CC1`, the growth inhibition in experiment [1] was -5.85%; in experiment [2], 0.95%; in experiment [3] it was 7.05%; in experiment [4], 9.05%; in experiment [5], 9.75%; in experiment [6], 8.9%.
In the case of `C[N+](C)(C)C`, the growth inhibition is -0.3% and 4.95% and -7% in experiment [1]; 14.2% and -39% and -9.3% in experiment [2]; -5.75% and -25.2% and 8.3% in experiment [3]; -16.5% and 6.35% and 2.35% in experiment [4]; 21.4% and -8.1% and 8.75% in experiment [5]; -1.65% and -19.1% and -2.9% in experiment [6].
Regarding `CC(=O)O/C=C(/C=C/OC(C)=O)C(C/C=C(\C)C#CC=C(C)C)OC(C)=O` (configuration not stated), the growth inhibition is 4.95% in experiment [1]; -13.7% in experiment [2]; 0.8% in experiment [3]; -2.2% in experiment [4]; 5.5% in experiment [5]; -0.1% in experiment [6].
For the compound `[Se]c1nc(N2CCOCC2)ncc1-c1ccccc1`, the growth inhibition in experiment [1] is -18%; in experiment [2], 0.5%; in experiment [3] it was -17.2%; in experiment [4] it was 0.5%; in experiment [5], -3.3%; in experiment [6], 9%.
Consider `CCC1(c2ccccc2)C(=O)N(C)C(=O)N(CCCl)C1=O` (configuration not stated), for which the growth inhibition is 12.5% in experiment [1]; 8.15% in experiment [2]; -0.8% in experiment [3]; -34.5% in experiment [4]; 22.3% in experiment [5]; 3.85% in experiment [6].
In the case of `CN(C)C(=O)Oc1c(-c2ccccc2)c(=O)n2c3ccccc3n3c(=O)n(C)c(=O)c1c23`, the growth inhibition in experiment [1] is 21.8%; in experiment [2], 23.4%; in experiment [3] it was -0.9%; in experiment [4], 17.1%; in experiment [5], 11.7%; in experiment [6] it was 19.8%.
As to `O=C(NCC(O)CO)c1cc([N+](=O)[O-])cc([N+](=O)[O-])c1N(CCCl)CCCl` (configuration not stated), the growth inhibition is 31.8% in experiment [1]; 19.8% in experiment [2]; 28.7% in experiment [3]; 2.05% in experiment [4]; 13.9% in experiment [5]; 12.6% in experiment [6].
`Cc1coc2c1CCC(C)C2` (configuration not stated): the growth inhibition was -6.65% in experiment [1]; -24.8% in experiment [2]; -5.5% in experiment [3]; 1.55% in experiment [4]; 1.65% in experiment [5]; -5.9% in experiment [6].
For `CCN1C(=O)C(=C/C=C/c2ccc(OC)cc2)C(=O)N(CC)C1=S`, the growth inhibition in experiment [1] was 37.4%; in experiment [2], 10.8%; in experiment [3] it was 46.4%; in experiment [4], 11.8%; in experiment [5], 13.8%; in experiment [6] it was 36.7%.
On to `CCCCCCNC(=O)CCl`, for which the growth inhibition was 6.5% in experiment [1]; -9.85% in experiment [2]; 15.3% in experiment [3]; -14.6% in experiment [4]; 7.45% in experiment [5]; -9.15% in experiment [6].
`NCC#CCNCCCN1CC1`: the growth inhibition was 8.2% in experiment [1]; 47.2% in experiment [2]; -9.4% in experiment [3]; 16.9% in experiment [4]; -1.55% in experiment [5]; -41.5% in experiment [6].
Take `CN(CC(N)=O)C(=O)N(CCCl)N=O`: the growth inhibition in experiment [1] is 7.8%; in experiment [2] it was 1.6%; in experiment [3], -11.5%; in experiment [4], -18.7%; in experiment [5] it was 1.55%; in experiment [6], -41.5%.
Regarding `NCCCP(c1ccccc1)c1ccccc1`, the growth inhibition in experiment [1] is 0.3%; in experiment [2], 0.4%; in experiment [3], -5.65%; in experiment [4] it was 8.7%; in experiment [5], -1.7%; in experiment [6] it was 10.6%.
Regarding `CCN(CC)C1=C(N(CC)CC)C(N(CC)CC)=C(N(CC)CC)C1=O.[C-]#[O+].[C-]#[O+].[C-]#[O+].[Fe]`, the growth inhibition in experiment [1] is -45.6%; in experiment [2] it was -13.2%; in experiment [3] it was -22.1%; in experiment [4] it was -2.65%; in experiment [5] it was -16.6%; in experiment [6], -33.8%.
Take `CC1=CC=NC(Cl)(Cl)N1`: the growth inhibition is 19.4% in experiment [1]; -9.6% in experiment [2]; -15.7% in experiment [3]; 13.6% in experiment [4]; -1.35% in experiment [5]; 20.4% in experiment [6].
In the case of `CC12CC[C]([Hg][I])(CC1)C2(C)C`, the growth inhibition in experiment [1] was 96.5% (active); in experiment [2], 98.6% (active); in experiment [3] it was 99.8% (active); in experiment [4], 4.3%; in experiment [5], 74.9% (active); in experiment [6], 84.8% (active).
In the case of `NC(N)=N/N=C/c1c[nH]c2ccccc12`, the growth inhibition in experiment [1] was -5.4%; in experiment [2] it was -14.2%; in experiment [3], -18%; in experiment [4], 4.8%; in experiment [5], -10.1%; in experiment [6], -25.1%.
For `COCCCCCC(=O)CP(=O)(OC)OC`, the growth inhibition in experiment [1] is -7.15%; in experiment [2] it was -1.4%; in experiment [3] it was -1.2%; in experiment [4], -12.9%; in experiment [5], -6.4%; in experiment [6], 8.95%.
Take `COc1cc(C(N)Cc2ccccc2)ccc1O` (configuration not stated): the growth inhibition in experiment [1] is -9.85%; in experiment [2] it was 1%; in experiment [3], -1.25%; in experiment [4], -33.1%; in experiment [5], 26.6%; in experiment [6], 4.6%.
On to `CC(NCCO)C(O)c1ccccc1` (configuration not stated), for which the growth inhibition is -23.9% in experiment [1]; -42.5% in experiment [2]; -2.25% in experiment [3]; 8.5% in experiment [4]; -21.2% in experiment [5]; -16.6% in experiment [6].
